# Several values for one entry are separate records, joined by “and”; a condition that tells them apart may be missing. Equal values may be shown once.
# Tested on: Plasmodium falciparum
# Test: GSK_TCMDC: Inhibition of Plasmodium falciparum 3D7 in whole red blood cells, using parasite LDH activity as an index of growth. Test compounds present at 2uM
# Assay type: functional
row,Compound,Inhibition
1,COc1cccc(CN2CCC(CCOC(c3ccccc3)c3ccc(Cl)cc3)CC2)c1O (stereo not drawn),99%
2,O=C(/C=C/c1ccc(Cl)c(Cl)c1)NC1CCC(N2CCC(c3c[nH]c4ccc(O)cc34)CC2)CC1 (stereo not drawn),97%
3,COc1cc(NC(=O)c2nn(CCCN3CCC4(CC3)C(=O)NCN4c3ccccc3)cc2-c2ccc(Cl)c(Cl)c2)cc(OC)c1OC,97%
4,CCCCCCC(C)(C)c1cc(O)c2c(c1)OC(C)(C)c1ccncc1-2.Cl,95%
5,CC[C@H]1CN2CC[C@@H]1C[C@H]2[C@H](O)c1cc(N2CCOCC2)nc2ccc(OC)cc12,99%
6,O=C(/C=C/c1ccc(Cl)c(Cl)c1)N1CCC(CN2CCC(c3c(-c4ccc(F)cc4)[nH]c4ccccc34)CC2)CC1,100%
7,CC(C)/C(=C(/F)CN1C(=O)C(NC(=O)c2cc3ccccc3[nH]2)C(=O)N(c2ccccc2)c2ccccc21)c1ccccc1 (stereo not drawn),98%
8,COc1ccc(C[C@H]2NC[C@H](O)[C@H]2OC(C)=O)cc1 [ANISOMYCIN],100%
9,Cc1c(C)c2c(c(C)c1O)CC[C@](C)(C(=O)N1CCC(CN3CCC(c4c[nH]c5ccccc45)CC3)CC1)O2,100%
10,CC(C)N(C)C(=O)n1cnc(S(=O)(=O)C2CC3CCC2C3)n1.Cl (stereo not drawn),97%
11,CC(=O)Nc1ccc(CN2CCC(N(C)c3ccc(NC(=O)c4cccc(C)c4)cc3)CC2)cc1.O=C(O)C(F)(F)F,91%
12,O=C(Nc1ccccc1Cl)NC1CCC(CN2CCC(c3c[nH]c4ccccc34)CC2)CC1 (stereo not drawn),100% and 98%
13,O.Oc1cccc(C2CCCN(CCc3c[nH]c4ccccc34)C2)c1 (stereo not drawn),93%
14,CC(Cc1ccc(OCCCCOc2ccccc2)cc1)NCCC1CCCN1C (stereo not drawn),99%
15,COc1cccc(C2(C)CCN(CCCCNC(=O)c3ccc(NC(=O)c4ccc(Cl)cc4)cc3)CC2)c1.Cl,97%
16,Cc1ccc(CC(C)NC[C@H](O)c2cccc(Cl)c2)cc1.Cl (stereo partly drawn),96%
17,CCOC(C(=O)OCC1CCCN1C(C)C)(c1ccccc1)c1ccccc1 (stereo not drawn),98%
18,O=C(/C=C/c1cccc2ccccc12)NC1CCC(CN2CCC(c3c[nH]c4ccccc34)CC2)CC1 (stereo not drawn),100%
19,O=C1NCN(c2ccc(O)cc2)C12CCN(CCCC(c1ccc(F)cc1)c1ccc(F)cc1)CC2,94%

row,Compound,Inhibition
1,CC(C)(C)c1cc(/C=C/C(=O)NC2CCC(CN3CCC(c4c[nH]c5ccccc45)CC3)CC2)cc(C(C)(C)C)c1O (stereo not drawn),100%
2,COC(=O)c1ccc(CC(C)NCC(O)c2cccc(Oc3cccc(C(F)(F)F)c3)c2)cc1.Cl (stereo not drawn),91%
3,O=C(/C=C/c1cc(F)c(F)cc1F)N1CCC(CN2CCC(c3c[nH]c4ccccc34)CC2)CC1,93%
4,COc1ccc2[nH]cc(C3=CCN(CC4CC4C(=O)c4ccccc4)CC3)c2n1 (stereo not drawn),95%
5,O=C(/C=C/c1cc(C(F)(F)F)ccc1F)NC1CCC(CN2CCC(c3c[nH]c4ccccc34)CC2)CC1 (stereo not drawn),100%
6,Cc1[nH]c2ccc([N+](=O)[O-])cc2c1C1=CCN(C)CC1,86%
7,Cc1[nH]c2ccccc2c1C1CCN(CC2CCC(NC(=O)/C=C/c3ccc(Cl)c(Cl)c3)CC2)CC1 (stereo not drawn),100%
8,CN(c1cc(NC(=O)c2ccc(F)cc2)ccn1)C1CCN(Cc2ccc(C#N)cc2)CC1.O=C(O)C(F)(F)F,87%
9,CC(Cc1ccc(C2=CCNCC2)cc1)NCC(O)c1cccc(C(F)(F)F)c1.Cl (stereo not drawn),89%
10,CC[C@H]1CN2CC[C@@H]1C[C@H]2[C@H](O)c1cc(N2CCC(N3CCCCC3)CC2)nc2ccc(OC)cc12,99%
11,O=C(NC1CCC(CN2CCC(c3c[nH]c4ccccc34)CC2)CC1)[C@H]1Cc2ccccc2CN1 (stereo partly drawn),89%
12,NC(=O)CN1CC=C(c2c[nH]c3ccc(Br)cc23)CC1,83%
13,Cc1cccc(C(=O)Nc2ccnc(N(C)C3CCN(CC(C)C)CC3)c2)c1.O=C(O)C(F)(F)F,95%
14,C[C@@H](CC1CCCCC1)NCc1ccccc1O,98%
15,CN(c1cc(NC(=O)c2ccc(F)cc2)ccn1)C1CCN(Cc2cccc(C#N)c2)CC1.O=C(O)C(F)(F)F,97%
16,CC1(CCCCN2CC=C(c3c[nH]c4ccccc34)CC2)C(=O)Nc2ccccc21 (stereo not drawn),94%
17,O=C(/C=C/c1c(Cl)cccc1Cl)NC1CCC(CN2C3CCC2CC(c2c[nH]c4ccccc24)C3)CC1 (stereo not drawn),95%
18,O=C(CCC(=O)c1ccc2c3c(cccc13)CC2)NC1CCC(CN2CCC(c3c[nH]c4ccccc34)CC2)CC1 (stereo not drawn),96%
19,Cc1cccc2c(C3CCN(CC4CCC(NC(=O)/C=C/c5ccc(Cl)c(Cl)c5)CC4)CC3)c[nH]c12 (stereo not drawn),92%

# Reference: ChEMBL document CHEMBL1157539, “Thousands of chemical starting points for antimalarial lead identification” (Nature, 2010)
